Potency and outcome data for seven compounds are collected here from PubChem BioAssay (Tox21).

Structures are written as SMILES. Unmarked numbers belong to inactive results. Inconclusive results are not listed. Active and inactive are the calls of the source. Unless noted, calls come from the whole dose curve.

Experiment [1] deals with Gonadotropin-releasing hormone receptor (Homo sapiens) (UniProt P30968). Briefly: Human gonadotropin-releasing hormone receptor (GnRHR) small molecule agonists, calcium flux assay in GnRHR-HEK293 cells (AID 1920063). Note: nearly all actives have a fitted effect of over 35% in size. The method in brief: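 Fluorescence kinetics (480 nm excitation, 540 nm emission; 3 min, 1 s steps) report calcium mobilisation in human GnRHR-HEK293 cells in agonist mode. Dye incubation: 1 h, 37 C.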
Chain of Gonadotropin-releasing hormone receptor (Homo sapiens) (P30968 whole entry, looked up): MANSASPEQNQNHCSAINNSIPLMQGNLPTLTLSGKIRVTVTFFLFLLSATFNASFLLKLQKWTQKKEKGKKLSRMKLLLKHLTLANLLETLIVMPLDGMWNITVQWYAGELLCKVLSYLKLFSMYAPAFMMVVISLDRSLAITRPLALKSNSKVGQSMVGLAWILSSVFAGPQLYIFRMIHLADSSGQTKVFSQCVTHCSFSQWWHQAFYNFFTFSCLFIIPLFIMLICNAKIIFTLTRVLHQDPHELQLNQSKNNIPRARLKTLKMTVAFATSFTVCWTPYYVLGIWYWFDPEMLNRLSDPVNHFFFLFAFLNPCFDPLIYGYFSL
(Calcium assays in cells follow changes in intracellular calcium, usually with a dye or a luminescent sensor.)

The nature of experiment [2]: G protein-coupled receptor (GPCR) small molecule agonists, calcium flux assay: HEK293 wild type cell line counter screen (AID 1920065). The method, boiled down:
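Readout: fluorescence at 480 nm excitation/540 nm emission, sampled at 1 s intervals for 3 min. Cells had been cultured 18 h, then dye-loaded 1 h at 37 C before compound or ATP addition.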

The nature of experiment [3]: p53 small molecule agonists, cell-based qHTS assay with human liver microsomes (AID 1963577).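 Note: p53 response element beta-lactamase reporter cells with liver microsomes plus NADPH.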 The method, boiled down:
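Reporter activation was measured by LiveBLAzer fluorescence intensity in p53RE-bla cells, which had been exposed to compounds for 16 h at 37 C alongside 0.5 mg/mL human liver microsomes and 0.5 mg/mL NADPH (final concentrations).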
For orientation: Quantitative high-throughput screening tests each substance at several concentrations.

A short description of experiment [4]: p53 small molecule agonists, cell-based qHTS assay with rat liver microsomes (AID 1963578). The method in brief:
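Compound in DMSO added to p53RE-bla cells 5 h post-plating; rat microsomes/NADPH 0.5 mg/mL final; 16 h, 37 C; LiveBLAzer 2 h RT.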

The nature of experiment [5]: p53 small molecule agonists, cell-based qHTS assay with human liver microsomes: qHTS cell viability counter screen (AID 1963579). Note: nearly all actives have a fitted effect of over 45% in size. The method, boiled down:
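HLM-supplemented (0.5 mg/mL final) and NADPH-supplemented (0.5 mg/mL final) p53RE-bla cultures, 4,000 cells per well, were dosed with compounds in DMSO for 16 h at 37 C; luminescent ATP detection (CellTiter-Glo, 30 min, room temperature) quantified surviving cells.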

The nature of experiment [6]: p53 small molecule agonists, cell-based qHTS assay (AID 1963582; active = well fitted activation curve with a large enough effect in the signal ratio in the repeat runs, not every such curve was filed as active; the % refers to the signal ratio). The method, boiled down: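 Compounds are pin-transferred in DMSO onto p53RE-bla cells and incubated 16 h at 37 C. The B/G FRET beta-lactamase substrate is then applied for 2 h at RT and fluorescence recorded.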
Experiment [7] has as its target 5-hydroxytryptamine receptor 2A (Homo sapiens) (UniProt P28223). Kind of experiment: 5-hydroxytryptamine receptor 2A (HTR2A) small molecule antagonists, cell-based qHTS assay (AID 1963586). Note: nearly all actives have a fitted effect of over 45% in size. The method in brief:
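Antagonist-mode intracellular calcium assay: DOI (4 nM) added after 5 min compound pre-incubation at room temperature to dye-loaded HTR2A-CHO cells. Fluorescence followed for 3 min, sampled every second.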

Experiment [8] shares this target. Kind of experiment: 5-hydroxytryptamine receptor 2A (HTR2A) small molecule agonists, cell-based qHTS assay (AID 1963587). Note: nearly all actives have a fitted effect of over 30% in size. The method, boiled down: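 HTR2A-CHO cells, plated 18 h at 37 C/5% CO2, dye-loaded 1 h at 37 C; compounds in DMSO added by pin tool (agonist mode). Intracellular calcium flux read as kinetic fluorescence on FDSS over 2 min at 1 s intervals.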

Experiment [9] has as its target Muscarinic acetylcholine receptor M1 (Homo sapiens) (UniProt P11229). Kind of experiment: Cholinergic receptor muscarinic 1 (CHRM1) small molecule antagonists, cell-based qHTS assay (AID 1963588). Note: nearly all actives have a fitted effect of over 40% in size. The method in brief:
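CHRM1-CHO calcium-flux assay, antagonist mode. Cells were seeded 18 h, dye-loaded 1 h at 37 C and given compound for 5 min at RT, then acetylcholine was added at 50nM. FDSS fluorescence was read 3 min; 15 concentrations, three runs.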

For experiment [10] the target is unchanged. Kind of experiment: Cholinergic receptor muscarinic 1 (CHRM1) small molecule agonists, cell-based qHTS assay (AID 1963589). Note: nearly all actives have a fitted effect of over 35% in size. The method in brief: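 Each compound was tested at 15 concentrations across three independent runs on dye-loaded CHO cells stably expressing human CHRM1, reading intracellular calcium fluorescence kinetically at 1 sec intervals.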

Experiment [11] in a line: cAMP Responsive Elements (CRE) small molecule agonists, cell-based qHTS assay (AID 1963590). The method, boiled down:
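Cell line: CRE-bla HEK 293T; medium DMEM/10% dialyzed FBS/0.1 mM NEAA/1 mM pyruvate/25 mM HEPES; 3 h compound exposure; beta-lactamase FRET readout after 2 h substrate loading at RT.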

Experiment [12] in a line: cAMP Responsive Elements (CRE) small molecule antagonists, cell-based qHTS assay (AID 1963591; active = well fitted inhibition curve with a large enough effect in the signal ratio in the repeat runs, not every such curve was filed as active; the % refers to the signal ratio). The method, boiled down:
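Inhibition of NKH477-driven (0.25 uM final) CRE-beta-lactamase signal in HEK293T cells, 3 h compound exposure at 37 °C, detected by FRET substrate fluorescence.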

Experiment [13] has as its target Beta-2 adrenergic receptor (Homo sapiens) (UniProt P07550). Kind of experiment: Adrenergic beta2 receptor (ADRB2) small molecule antagonists, cell-based qHTS assay (AID 1963592). Note: nearly all actives have a fitted effect of over 50% in size. Note: potency is the fitted concentration of half-maximal effect. The method, boiled down:
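Cells (CHO, stable ADRB2 overexpression) incubated 18-20hr at 37C; compounds added from DMSO; agonist mix (1nM isoproterenol, 100uM IBMX, 25uM Ro-20-1724) added; 0.5hr RT; d2-cAMP and anti-cAMP-cryptate added; 1hr RT; 665/615 nm read.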

Experiment [14] has the same target. Kind of experiment: Adrenergic beta2 receptor (ADRB2) small molecule agonists, cell-based qHTS assay (AID 1963593).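 Note: CHO cells stably overexpressing human ADRB2.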 The method in brief: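 CHO cells stably over-expressing ADRB2 were plated overnight at 37C, then dosed with compounds plus a stimulation mix containing 100uM IBMX and 25uM Ro-20-1724 for 0.5hr at room temperature. cAMP was measured by HTRF competition, 1hr.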

Experiment [15] concerns the target D(2) dopamine receptor (Homo sapiens) (UniProt P14416). Briefly: Dopamine D2 receptor (DRD2) small molecule agonists, cell-based qHTS assay (AID 1963594). Note: nearly all actives have a fitted effect of over 35% in size. The method in brief:
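HEK293 cells stably expressing DRD2 were cultured 24 h at 37 C, then given Ro20-1724 (0.1 mM final) and compounds for 10 min at room temperature. NKH477 (200nM) was then added for 30 min. cAMP was read by HTRF.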

Experiment [16] has the same target. Kind of experiment: Dopamine D2 receptor (DRD2) small molecule antagonists, cell-based qHTS assay (AID 1963595; active = well fitted inhibition curve with a large enough effect in the signal ratio in the repeat runs, with a control signal flat; the % refers to the signal ratio). The method in brief:
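HEK293 cells stably expressing DRD2, preincubated with 0.1 mM Ro20-1724 and compounds 10 min, were stimulated with 200 nM NKH477 plus 12 nM quinpirole for 30 min at room temperature; cAMP measured by HTRF (665/620 nm).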

Experiment [17] is described as follows: Nuclear factor erythroid 2-related factor 2/antioxidant responsive element (Nrf2/ARE) small molecule agonists: luciferase reporter gene qHTS assay in human keratinocytes (AID 1919969). Note: nearly all actives have a fitted effect of over 35% in size. Note: potency is the fitted concentration of half-maximal effect. A general note: A reporter such as luciferase makes a cellular process visible.
Experiment [18] addresses KiSS-1 receptor (Homo sapiens) (UniProt Q969F8). Briefly: Human kisspeptin (KISS1R) small molecule agonists, calcium flux assay in KISS1R-HEK293 cells (AID 1920064; active = well fitted activation curve with a large enough effect in the repeat runs). The method, boiled down: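 Measures KISS1R agonism through calcium-sensitive dye fluorescence in stably transfected HEK293 cells, read for 3 min after pin-tool compound delivery; 15-point titrations in triplicate.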

Experiment [19] in a line: p53 small molecule agonists, cell-based qHTS assay with rat liver microsomes: qHTS cell viability counter screen (AID 1963580). Note: nearly all actives have a fitted effect of over 45% in size. The method in brief:
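In HCT-116 cells carrying a p53 response element-bla reporter, compounds were metabolically activated in situ by rat liver microsomes with NADPH over 16 h. Cell ATP content then served as the cytotoxicity measure.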

The nature of experiment [20]: p53 small molecule agonists, cell-based qHTS assay: qHTS cell viability counter screen (AID 1963581). Note: nearly all actives have a fitted effect of over 45% in size. The method, boiled down:
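In the same plates used for the p53 bla reporter, HCT-116 cells given compounds for 16 h at 37 C received CellTiter-Glo; luminescence was recorded 30 min later at room temperature.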

Chain of Beta-2 adrenergic receptor (Homo sapiens) (P07550 whole entry, looked up): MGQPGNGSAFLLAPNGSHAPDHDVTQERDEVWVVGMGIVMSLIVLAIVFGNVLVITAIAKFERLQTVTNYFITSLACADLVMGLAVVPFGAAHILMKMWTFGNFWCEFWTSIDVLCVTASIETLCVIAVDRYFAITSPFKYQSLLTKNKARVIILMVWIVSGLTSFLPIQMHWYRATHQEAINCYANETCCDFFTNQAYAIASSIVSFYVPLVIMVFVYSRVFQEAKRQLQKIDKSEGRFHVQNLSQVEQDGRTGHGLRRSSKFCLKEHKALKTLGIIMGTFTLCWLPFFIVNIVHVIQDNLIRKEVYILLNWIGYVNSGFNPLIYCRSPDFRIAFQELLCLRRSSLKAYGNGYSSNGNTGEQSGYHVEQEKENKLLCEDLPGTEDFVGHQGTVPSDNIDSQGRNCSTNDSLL
Chain of KiSS-1 receptor (Homo sapiens) (Q969F8 whole entry, looked up): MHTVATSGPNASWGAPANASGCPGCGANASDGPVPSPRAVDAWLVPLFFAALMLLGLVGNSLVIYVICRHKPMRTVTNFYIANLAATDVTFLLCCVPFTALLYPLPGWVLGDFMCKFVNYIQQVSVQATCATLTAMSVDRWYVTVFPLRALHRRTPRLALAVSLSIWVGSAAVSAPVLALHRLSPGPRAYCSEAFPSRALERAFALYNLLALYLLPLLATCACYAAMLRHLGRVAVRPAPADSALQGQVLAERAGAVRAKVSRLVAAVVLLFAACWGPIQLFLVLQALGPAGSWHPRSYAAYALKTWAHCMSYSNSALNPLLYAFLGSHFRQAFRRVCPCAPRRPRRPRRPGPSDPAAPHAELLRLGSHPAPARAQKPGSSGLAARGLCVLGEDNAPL
Chain of 5-hydroxytryptamine receptor 2A (Homo sapiens) (P28223 whole entry, looked up): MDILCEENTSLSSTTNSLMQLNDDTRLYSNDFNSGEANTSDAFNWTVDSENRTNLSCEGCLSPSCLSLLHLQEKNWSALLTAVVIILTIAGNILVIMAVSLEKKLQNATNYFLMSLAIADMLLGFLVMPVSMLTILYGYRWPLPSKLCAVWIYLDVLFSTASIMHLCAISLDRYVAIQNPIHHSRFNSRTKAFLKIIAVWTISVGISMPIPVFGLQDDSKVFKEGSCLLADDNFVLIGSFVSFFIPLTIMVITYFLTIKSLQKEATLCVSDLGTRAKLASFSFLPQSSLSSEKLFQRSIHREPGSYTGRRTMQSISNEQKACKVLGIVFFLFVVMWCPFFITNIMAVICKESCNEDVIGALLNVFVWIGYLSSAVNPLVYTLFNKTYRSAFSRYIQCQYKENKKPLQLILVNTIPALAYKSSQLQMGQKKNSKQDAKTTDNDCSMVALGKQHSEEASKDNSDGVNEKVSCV
Chain of Muscarinic acetylcholine receptor M1 (Homo sapiens) (P11229 whole entry, looked up): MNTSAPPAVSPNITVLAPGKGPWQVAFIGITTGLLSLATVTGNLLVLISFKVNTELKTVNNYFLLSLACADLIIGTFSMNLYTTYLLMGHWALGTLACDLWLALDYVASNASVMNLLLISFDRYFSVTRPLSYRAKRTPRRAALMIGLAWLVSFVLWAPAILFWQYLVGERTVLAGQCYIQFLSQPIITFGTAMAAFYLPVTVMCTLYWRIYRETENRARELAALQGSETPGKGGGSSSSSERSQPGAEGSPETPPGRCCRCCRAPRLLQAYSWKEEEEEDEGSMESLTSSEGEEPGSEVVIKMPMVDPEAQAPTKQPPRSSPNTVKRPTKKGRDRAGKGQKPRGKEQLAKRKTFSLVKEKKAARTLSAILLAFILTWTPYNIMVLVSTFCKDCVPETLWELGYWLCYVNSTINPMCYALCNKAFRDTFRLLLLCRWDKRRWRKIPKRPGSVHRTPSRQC
Chain of D(2) dopamine receptor (Homo sapiens) (P14416 whole entry, looked up): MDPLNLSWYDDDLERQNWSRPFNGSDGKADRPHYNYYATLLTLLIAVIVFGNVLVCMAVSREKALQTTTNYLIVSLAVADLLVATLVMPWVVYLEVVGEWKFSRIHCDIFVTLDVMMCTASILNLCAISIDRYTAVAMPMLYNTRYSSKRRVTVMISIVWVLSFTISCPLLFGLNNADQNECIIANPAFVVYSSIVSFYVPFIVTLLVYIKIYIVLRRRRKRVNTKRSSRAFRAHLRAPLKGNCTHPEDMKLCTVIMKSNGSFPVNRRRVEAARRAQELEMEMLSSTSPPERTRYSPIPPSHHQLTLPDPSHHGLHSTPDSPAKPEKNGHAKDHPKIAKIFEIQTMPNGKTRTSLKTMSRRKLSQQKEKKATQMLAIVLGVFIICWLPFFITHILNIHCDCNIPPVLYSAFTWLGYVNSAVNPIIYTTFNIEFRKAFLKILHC

Regarding `Cc1cccc2sc(N)nc12`, the Potency entry in experiment [1], in experiment [3], in experiment [4], in experiment [5], in experiment [6] and in experiment [7] was “inactive” throughout. The Potency entry in experiment [8], in experiment [9], in [10], in experiment [11], in [12] and in experiment [13] was “inactive” in each case. Besides, the Potency result in experiment [14], in experiment [15] and in experiment [16] was “inactive” in each case. Besides, the result in [2] was inactive.
Consider `COc1ccc2nc(NC(=O)Nc3ccccc3)sc2c1`, for which the Potency in experiment [17] is 0.596 µM (active); in experiment [13], 11.9 µM (active). For the same compound, the Potency entry in experiment [1], in experiment [3], in [5], in [19], in experiment [6] and in [7] was “inactive” in each case. The Potency result in [8], in experiment [9], in experiment [10], in [11], in [12] and in [15] was “inactive” throughout. Besides, the Potency entry in experiment [16] was “inactive”. The outcome in [18] and in [2] was inactive.
`CN1CCN(c2cc3c(cc2F)c(=O)c(C(=O)O)cn3-c2ccc(F)cc2)CC1`: the Potency entry in [17], in [1], in experiment [3], in experiment [5], in experiment [19] and in [20] was “inactive” in each case. Besides, the Potency result in [6], in experiment [8], in [9], in experiment [10], in [15] and in experiment [16] was “inactive” throughout. The outcome in experiment [18] and in experiment [2] was inactive.
`NC(=O)C(c1ccccc1)(c1ccccc1)[C@@H]1CCN(CCc2ccc3c(c2)CCO3)C1`: the Potency entry in experiment [17], in experiment [1], in experiment [3], in [19], in [20] and in experiment [10] was “inactive” each time. For the same compound, the Potency result in experiment [11], in [13], in [15] and in experiment [16] was “inactive” in each case. Besides, the result in [18] and in experiment [2] was inactive.
On to `Cc1ccc(OC(=O)c2ccccc2O)cc1`, for which the Potency entry in experiment [17], in experiment [3], in experiment [4], in experiment [19], in [20] and in experiment [6] was “inactive” each time. Also, the Potency entry in experiment [7], in experiment [8], in [9], in [10], in experiment [13] and in [14] was “inactive” throughout. For the same compound, the Potency entry in experiment [15] and in experiment [16] was “inactive” throughout. Besides, the outcome in experiment [18] and in experiment [2] was inactive.
For `CCCCCC(=O)OCCc1ccccc1`, the Potency result in experiment [17], in [1], in [3], in [5], in [20] and in [6] was “inactive” throughout. The Potency result in [7], in experiment [9], in [10], in experiment [11], in experiment [12] and in [13] was “inactive” each time. For the same compound, in experiment [16], the Potency result was “inactive”. The result in [18] and in [2] was inactive.
Take `O=C(O)CCC(=O)C(=O)O`: the Potency entry in [17], in [3], in experiment [4], in experiment [5], in [19] and in experiment [6] was “inactive” throughout. The Potency result in [8], in experiment [10], in experiment [11], in experiment [12], in [13] and in experiment [15] was “inactive” in each case. Further, the Potency result in experiment [16] is “inactive”. For the same compound, the outcome in experiment [18] and in [2] was inactive.
